Assay results: PubChem BioAssay (NCATS)
Results filed as inconclusive are left out. Calls of active or inactive are those of the source. Unless noted, the call rests on the fitted dose curve.

Assays:
[1] = Cell Viability - Hek293 (AID 427;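 active means compounds whose dose-response curve shows a full or clear partial loss of cell viability, called from curve shape rather than a numeric limit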;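 further: potency means the concentration at half of the fitted maximal effect; cells exposed to compound for 40 hours at 37 °C before reading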); settings: qHTS
In short: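 AC50 values derive from Hill-modelled concentration-response of ATP-based luminescence, normalized between DMSO-only and 100 uM tamoxifen controls. Cells were exposed in complete culture medium for 40 hr at 37 °C before detection.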

[2] = Cell Viability - MRC5 (AID 434); settings: MRC5 lung fibroblast viability, qHTS;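 further: potency means the concentration at half of the fitted maximal effect; potency reflects cytotoxicity seen as loss of intracellular ATP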
In short: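 qHTS cytotoxicity in human lung fibroblast MRC5 cells; 40 hr treatment, 37 °C; cellular ATP by luciferase luminescence; DMSO = 0%, 100 uM tamoxifen = 100% inhibition; Hill-fit AC50.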

[3] = target: Mitogen-activated protein kinase 10 (Mus musculus) (UniProt Q61831); assay: JNK3 AlphaScreen Assay (AID 530; active means well fitted curve in either direction with a large enough effect, not every such curve was filed as active;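 further: kinase came from lysate of stimulated human HepG2 cells; signal reports phosphorylation of biotinylated GST-cJun 1-79 at Ser73 with 10 µM ATP; on the % scale 0 is the no-effect control and ±100 the full control effect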); settings: JNK3 lysate, c-Jun phosphorylation; series mostly up to 57.1 µM
In short: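 Compound titrations were preincubated 15 minutes at room temperature with substrate, antibody and pre-activated JNK3-containing HepG2 lysate. Reactions were started with 10 uM ATP and stopped with EDTA-containing bead buffer for AlphaScreen detection.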

[4] = Cell Viability - N2a (AID 540; active means well fitted curve in the direction sought with a large enough effect; an effect the other way counts as inactive or inconclusive;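 further: cells exposed to compound for 40 h at 37 °C; plate controls were DMSO alone for no effect and tamoxifen control for full effect; nearly all actives have a fitted effect of over 45% in size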); settings: N2a mouse neuroblastoma cell viability; activity change, negative = cytotoxicity: at 92.2 µM (top of the series)
In short: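 Luminescent ATP signal (CellTiter-Glo, 20 min at room temperature) served as the viability read-out after N2a cells were treated with compounds for 40 hours at 37 °C. Concentration-response data were fitted to the Hill equation for AC50.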

[5] = Cell Viability - H-4-II-E (AID 543; active means well fitted curve in the direction sought with a large enough effect; an effect the other way counts as inactive or inconclusive; further: nearly all actives have a fitted effect of over 35% in size; further: potency means the concentration at half of the fitted maximal effect); settings: H-4-II-E rat hepatoma viability; series mostly up to 92.2 µM
In short: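 Luminescent ATP signal (CellTiter-Glo) served as the viability read-out, with cytotoxicity seen as a concentration-dependent ATP drop. Cells were treated for 40 hours in complete medium. AC50 values derive from Hill-equation modelling.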

[6] = MultiTox-Fluor Cytotoxicity Assay - LYMP1-002 - Dead Cells (AID 960; active means well fitted curve in the direction sought with a large enough effect; an effect the other way counts as inactive or inconclusive; further: nearly all actives have a fitted effect of over 60% in size); settings: LYMP1-002 lymphoblastoid cells, dead-cell protease fluorescence; series mostly up to 46.1 µM
In short: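 LYMP1-002 cells 2500/well; 5 hr 37 C pre-incubation; compound 16 hr 37 C; MultiTox-Fluor reagent 60 min RT; dead-cell fluor Ex/Em 485/520. Norm. to DMSO (0%) vs 15 uM tetraoctylammonium bromide (100%); Hill AC50.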

[7] = target: Estrogen receptor (Homo sapiens) (UniProt P03372); assay: qHTS assay for small molecule agonists of estrogen receptor alpha signaling (AID 588514); settings: ER-alpha-UAS-bla HEK293, beta-lactamase ratio, 18 h; series mostly up to 76.8 µM;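 further: 0% = vehicle only and 100% = reference agonist; nearly all actives have a fitted effect of over 70% in size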
In short: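 Cells were plated at 5000/well, incubated 4 hrs at 37 C, dosed with compound titration series, incubated 18 hrs at 37 C, loaded with CCF4 dye for 2 hrs at RT, then fluorescence was read.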

[8] = target: Bile acid receptor (Homo sapiens) (UniProt Q96RI1); assay: qHTS assay for small molecule agonists of farnesoid X receptor signaling (AID 588527); settings: HEK293T FXR-UAS-bla, beta-lactamase ratio, 16 h; stronger effect = higher value;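 further: 0% = vehicle basal and 100% = reference agonist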
In short: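 Quantitative HTS used FXR-UAS-bla HEK293T cells with 16 h compound incubation at 37 C. EC50 values came from concentration-response curves normalized to chenodeoxycholic acid.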

[9] = target: Glucocorticoid receptor (Homo sapiens) (UniProt P04150); assay: qHTS assay for small molecule antagonists of glucocorticoid receptor signaling (AID 588533; active means well fitted inhibition curve with a large enough effect in the signal ratio, with a control signal flat, not every such curve was filed as active; the % refers to the signal ratio;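 further: cells stimulated with 2 nM dexamethasone as agonist; on the % scale 0 is the no-effect control and ±100 the full control effect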); settings: HeLa MMTV-bla, GRE beta-lactamase ratio, antagonist mode, 18 h; series mostly up to 76.8 µM
In short: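 Antagonist-mode qHTS: compound titrations added to GRE-bla HeLa cells, then dexamethasone 2 nM final; 18 h, 37 C. CCF4 FRET fluorescence normalized to dexamethasone and DMSO; IC50 from Hill fit.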

[10] = target: Peroxisome proliferator-activated receptor delta (Homo sapiens) (UniProt Q03181); assay: qHTS assay for small molecule agonists of peroxisome proliferator-activated receptor delta signaling (AID 588534); settings: HEK293T PPARdelta-UAS-bla, beta-lactamase ratio, 18 h; series mostly up to 76.7 µM;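 further: 0% = DMSO basal wells and 100% = positive control agonist at 10 µM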
In short: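 Fluorescence from CCF4 substrate cleavage by beta-lactamase reporter, read 2 hrs at RT, measured agonist activity. Compounds were tested with 18 hrs exposure at 37 C. Concentration-response data fitted to Hill equation.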

[11] = qHTS assay for small molecule antagonists of peroxisome proliferator-activated receptor delta signaling (AID 588535; active means well fitted inhibition curve with a large enough effect in the signal ratio, with a control signal flat, not every such curve was filed as active; the % refers to the signal ratio;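 on max response: cells co-treated with a PPAR-delta agonist as stimulator during compound exposure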); settings: HEK293T PPARd-UAS-bla, beta-lactamase FRET ratio, 18 h; 460 nm channel
In short: (§1)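 HEK293T PPAR-delta-UAS-bla cells, 4000/well, 2% charcoal/dextran FBS; 5 h 37 C; cpd titration; 18 h 37 C; CCF4 2 h RT; FI 460/530 nm; Hill fit → IC50, efficacy.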

[12] = target: Peroxisome proliferator-activated receptor delta (Homo sapiens) (UniProt Q03181); assay: as above; settings: HEK293T PPARd-UAS-bla, beta-lactamase FRET ratio, 18 h; series mostly up to 76.7 µM
In short: as §1

[13] = target: Peroxisome proliferator-activated receptor gamma (Homo sapiens) (UniProt P37231); assay: qHTS assay for small molecule agonists of peroxisome proliferator-activated receptor gamma signaling (AID 588536; active means well fitted curve in the direction sought with a large enough effect in the signal ratio, with a control signal flat, not every such curve was filed as active; the % refers to the signal ratio;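 further: 0% = DMSO basal wells and 100% = rosiglitazone at 2 µM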); settings: HEK293 PPARg-UAS-bla, beta-lactamase ratio, 16 h, percent of rosiglitazone response, DMSO as zero; series mostly up to 76.7 µM
In short: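 HEK293 UAS-bla reporter line, 1% charcoal/dextran FBS; titration, 16 h, 37 C; CCF4 loading 2 h RT; fluorescence 460/530 nm. Normalized to rosiglitazone 2 uM = 100%, DMSO = 0%.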

[14] = target: Vitamin D3 receptor (Homo sapiens) (UniProt P11473); assay: qHTS assay for small molecule antagonists of vitamin D receptor signaling (AID 588541); settings: HEK293T VDR-UAS-bla, beta-lactamase ratio, antagonist mode; series mostly up to 76.7 µM;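 further: receptor activated by calcitriol during compound treatment; on the % scale 0 is the no-effect control and ±100 the full control effect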
In short: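 Antagonist-mode beta-lactamase reporter assay: HEK293T VDR-UAS-bla cells were exposed to titrated compound alongside 1-alpha,25-dihydroxyvitamin D3 at 3 nM final for 16 h. Values were normalized to the 50 nM agonist control and DMSO basal, with IC50 and efficacy from Hill equation fits.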

[15] = target: Vitamin D3 receptor (Homo sapiens) (UniProt P11473); assay: qHTS assay for small molecule agonists of vitamin D receptor signaling (AID 588543); settings: HEK293T VDR-UAS-bla, beta-lactamase ratio, 16 h; series mostly up to 76.8 µM;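 further: 0% = DMSO basal and 100% = reference agonist control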
In short: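 Reporter cells (HEK293T, VDR-UAS-bla) were seeded in medium with 2% charcoal-stripped serum and incubated 5 h, then compounds in concentration series were added for 16 h at 37 °C. Stimulation was scaled between DMSO basal and 50 nM 1α,25-dihydroxyvitamin D3.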

[16] = qHTS assay for small molecule antagonists of the retinoid-related orphan receptor gamma (ROR-gamma) signaling pathway - cell viability counter screen (AID 720652; active means well fitted curve in the direction sought with a large enough effect in the repeat runs; an effect the other way counts as inactive or inconclusive;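 further: compound exposure lasted 16 hr before ATP read; on the % scale 0 is the no-effect control and ±100 the full control effect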); settings: RORgamma reporter cell line viability counter screen; series mostly up to 92.2 µM
In short: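 Luminescence from CellTiter-Glo after 30 min at room temperature reported cellular ATP as the cytotoxicity measure. Cells were the CHO reporter line with doxycycline-induced ROR-gamma expression, exposed to compound for 16 hr at 37 C.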

[17] = target: Glucocorticoid receptor (Homo sapiens) (UniProt P04150); assay: qHTS assay for small molecule agonists of glucocorticoid receptor signaling (AID 588532; active means well fitted curve in the direction sought with a large enough effect in the signal ratio, with a control signal flat; the % refers to the signal ratio;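 further: 100% = dexamethasone at 0.1 µM and 0% = DMSO only wells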); settings: HeLa MMTV-bla, beta-lactamase ratio, agonist, 18 h; stronger effect = higher value; percent of dexamethasone control, DMSO zero
In short: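 Quantitative HTS using CellSensor MMTV-bla HeLa cells in charcoal/dextran-treated serum; compounds tested up to 92 uM. After 18 h at 37 C, CCF4 dye reported reporter induction.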

[18] = qHTS assay for small molecule agonists of the antioxidant response element (ARE) signaling pathway (AID 651741; active means well fitted activation curve with a large enough effect in the signal ratio; the % refers to the signal ratio; further: potency means the concentration at half of the fitted maximal effect; on activation: % of control where 0% means no effect); settings: HepG2 ARE-bla reporter, beta-lactamase FRET ratio, 16 h; series mostly up to 96 µM
In short: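 Quantitative HTS in HepG2 cells stably expressing an ARE-beta-lactamase reporter; 16 h compound exposure at 37 C, followed by 2 h room-temperature incubation with LiveBLAzer B/G FRET substrate and fluorescence measurement.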

[19] = qHTS assay for small molecule activators of the nuclear factor-kappa B (NF-kB) signaling pathway (AID 651749; active means well fitted activation curve with a large enough effect in the signal ratio; the % refers to the signal ratio; further: % of control where 0% means no effect); settings: NF-kB-bla ME-180 cells, beta-lactamase FRET ratio, 16 h; stronger effect = higher value
In short: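 Readout: beta-lactamase reporter driven by an NF-kB response element, detected fluorescently as loss of FRET. Cells were the ME-180 line, treated 16 hr at 37C with pin-transferred compound.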

[20] = target: Peroxisome proliferator-activated receptor gamma (Homo sapiens) (UniProt P37231); assay: qHTS assay for small molecule antagonists of peroxisome proliferator-activated receptor gamma signaling (AID 588537; active means well fitted inhibition curve with a large enough effect in the signal ratio, with a control signal flat, not every such curve was filed as active; the % refers to the signal ratio;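 further: reporter cells co-stimulated with 50 nM rosiglitazone agonist during compound treatment; % of control where 0% means no effect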); settings: HEK293 PPARg-UAS-bla, beta-lactamase ratio, antagonist mode; series mostly up to 76.8 µM
In short: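 Antagonist mode, beta-lactamase reporter in HEK293; charcoal/dextran FBS 1%; 3000 cells/well, 37 C 6-6.5 h; cpd titration + rosiglitazone 50 nM final, 16 h 37 C; CCF4, 2 h RT; 460/530 nm; Hill fit → IC50, efficacy.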

Peroxisome proliferator-activated receptor gamma (Homo sapiens), sequence (P37231 whole entry, looked up): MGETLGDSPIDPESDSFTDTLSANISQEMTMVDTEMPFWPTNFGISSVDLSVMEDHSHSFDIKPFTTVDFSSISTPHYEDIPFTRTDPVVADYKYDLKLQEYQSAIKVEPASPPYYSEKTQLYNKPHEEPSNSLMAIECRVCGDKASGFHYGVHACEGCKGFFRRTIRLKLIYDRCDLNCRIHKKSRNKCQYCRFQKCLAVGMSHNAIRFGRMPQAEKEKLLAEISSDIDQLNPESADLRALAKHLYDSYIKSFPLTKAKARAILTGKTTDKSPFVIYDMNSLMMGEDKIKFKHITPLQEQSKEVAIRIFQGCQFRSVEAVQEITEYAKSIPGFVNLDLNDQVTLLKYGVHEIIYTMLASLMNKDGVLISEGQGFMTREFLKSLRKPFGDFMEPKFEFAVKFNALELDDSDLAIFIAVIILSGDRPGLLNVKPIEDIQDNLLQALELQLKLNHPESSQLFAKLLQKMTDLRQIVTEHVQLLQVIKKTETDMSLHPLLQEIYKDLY
Glucocorticoid receptor (Homo sapiens), sequence (P04150 whole entry, looked up): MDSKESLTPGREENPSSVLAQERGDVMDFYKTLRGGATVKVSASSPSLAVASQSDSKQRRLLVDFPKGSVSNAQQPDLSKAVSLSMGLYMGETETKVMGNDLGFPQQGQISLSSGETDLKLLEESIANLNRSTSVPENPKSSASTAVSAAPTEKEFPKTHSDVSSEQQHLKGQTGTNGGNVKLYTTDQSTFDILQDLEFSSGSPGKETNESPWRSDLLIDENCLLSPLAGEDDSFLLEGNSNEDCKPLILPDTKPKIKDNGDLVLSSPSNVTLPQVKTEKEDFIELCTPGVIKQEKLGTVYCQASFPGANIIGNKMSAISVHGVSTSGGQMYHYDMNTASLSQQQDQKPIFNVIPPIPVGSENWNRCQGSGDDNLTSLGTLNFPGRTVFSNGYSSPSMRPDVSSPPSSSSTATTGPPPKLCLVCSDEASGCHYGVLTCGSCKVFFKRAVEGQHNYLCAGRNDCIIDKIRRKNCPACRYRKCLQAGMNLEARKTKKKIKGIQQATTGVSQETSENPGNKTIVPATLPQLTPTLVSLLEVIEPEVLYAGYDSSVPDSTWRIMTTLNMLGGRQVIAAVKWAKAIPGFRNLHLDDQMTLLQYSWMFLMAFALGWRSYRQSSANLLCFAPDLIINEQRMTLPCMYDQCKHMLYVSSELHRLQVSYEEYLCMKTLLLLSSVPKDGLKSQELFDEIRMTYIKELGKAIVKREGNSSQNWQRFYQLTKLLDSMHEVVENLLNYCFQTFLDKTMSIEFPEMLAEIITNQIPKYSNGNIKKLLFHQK
Estrogen receptor (Homo sapiens), sequence (P03372 whole entry, looked up): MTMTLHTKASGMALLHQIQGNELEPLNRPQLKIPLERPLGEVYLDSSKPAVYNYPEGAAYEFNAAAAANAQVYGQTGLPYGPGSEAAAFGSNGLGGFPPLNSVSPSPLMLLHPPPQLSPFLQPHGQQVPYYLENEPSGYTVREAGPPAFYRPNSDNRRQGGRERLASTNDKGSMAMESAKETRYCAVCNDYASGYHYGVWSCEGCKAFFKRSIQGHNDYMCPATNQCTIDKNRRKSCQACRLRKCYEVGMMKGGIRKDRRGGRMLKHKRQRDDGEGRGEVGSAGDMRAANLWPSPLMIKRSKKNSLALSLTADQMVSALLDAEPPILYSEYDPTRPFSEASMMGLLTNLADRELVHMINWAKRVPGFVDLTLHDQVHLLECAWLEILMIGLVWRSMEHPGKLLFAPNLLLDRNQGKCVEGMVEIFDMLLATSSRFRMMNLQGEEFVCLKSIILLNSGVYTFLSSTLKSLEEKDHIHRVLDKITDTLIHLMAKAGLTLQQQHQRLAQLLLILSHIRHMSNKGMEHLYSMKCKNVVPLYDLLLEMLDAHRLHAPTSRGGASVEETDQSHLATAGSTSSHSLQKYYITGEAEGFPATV
Peroxisome proliferator-activated receptor delta (Homo sapiens), sequence (Q03181 whole entry, looked up): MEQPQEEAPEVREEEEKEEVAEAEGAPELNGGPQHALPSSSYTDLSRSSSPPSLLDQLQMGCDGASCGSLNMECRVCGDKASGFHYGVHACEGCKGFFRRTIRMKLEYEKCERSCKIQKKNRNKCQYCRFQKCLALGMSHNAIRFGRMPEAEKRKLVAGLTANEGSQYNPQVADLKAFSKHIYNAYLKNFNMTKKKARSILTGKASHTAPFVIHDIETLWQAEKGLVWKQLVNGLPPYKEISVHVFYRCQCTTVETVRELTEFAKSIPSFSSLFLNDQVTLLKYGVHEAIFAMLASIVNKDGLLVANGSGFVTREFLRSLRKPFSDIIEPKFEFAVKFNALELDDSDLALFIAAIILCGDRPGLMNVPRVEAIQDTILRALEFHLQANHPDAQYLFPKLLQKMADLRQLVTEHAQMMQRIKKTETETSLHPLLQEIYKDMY
Vitamin D3 receptor (Homo sapiens), sequence (P11473 whole entry, looked up): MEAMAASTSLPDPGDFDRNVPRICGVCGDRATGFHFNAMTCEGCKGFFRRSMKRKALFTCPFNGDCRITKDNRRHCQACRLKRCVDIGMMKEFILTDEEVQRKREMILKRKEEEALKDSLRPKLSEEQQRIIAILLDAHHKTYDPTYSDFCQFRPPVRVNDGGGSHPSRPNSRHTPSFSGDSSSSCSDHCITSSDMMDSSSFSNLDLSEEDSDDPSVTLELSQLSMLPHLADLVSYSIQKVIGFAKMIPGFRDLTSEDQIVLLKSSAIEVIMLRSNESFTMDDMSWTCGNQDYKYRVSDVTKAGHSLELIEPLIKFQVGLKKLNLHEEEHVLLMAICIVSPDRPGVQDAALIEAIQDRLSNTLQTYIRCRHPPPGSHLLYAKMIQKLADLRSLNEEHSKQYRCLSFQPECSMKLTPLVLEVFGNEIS
Bile acid receptor (Homo sapiens), sequence (Q96RI1 whole entry, looked up): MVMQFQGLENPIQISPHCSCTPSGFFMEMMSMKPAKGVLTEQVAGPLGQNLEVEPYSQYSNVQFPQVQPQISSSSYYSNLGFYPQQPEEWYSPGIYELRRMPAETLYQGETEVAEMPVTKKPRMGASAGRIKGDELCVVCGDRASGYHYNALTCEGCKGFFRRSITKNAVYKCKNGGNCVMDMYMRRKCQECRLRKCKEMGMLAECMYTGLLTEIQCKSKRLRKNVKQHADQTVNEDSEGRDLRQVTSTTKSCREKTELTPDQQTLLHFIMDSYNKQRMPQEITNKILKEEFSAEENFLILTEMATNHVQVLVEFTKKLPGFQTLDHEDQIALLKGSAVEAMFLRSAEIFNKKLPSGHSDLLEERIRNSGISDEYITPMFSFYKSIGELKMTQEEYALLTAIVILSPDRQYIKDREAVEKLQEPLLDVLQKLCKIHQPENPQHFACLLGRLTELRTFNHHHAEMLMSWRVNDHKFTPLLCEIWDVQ

CC(C)(COCC1CO1)COCC1CO1 (stereo not drawn)
inactive: Potency [1] > 92 µM | Potency [2] > 92 µM | Potency [3] | Potency [4] | Potency [5] | Potency [6] | Potency [7] | activation [8] 1.49% | outcome [9] | outcome [10] | outcome [12] | outcome [13] | outcome [14] | outcome [15] | Potency [16]
0.207%: max response [11]

Nc1cc(Cl)ccc1O
inactive: Potency [1] > 92 µM | Potency [2] > 92 µM | Potency [3] | Potency [5] | Potency [6] | Potency [7] | activation [17] 3.82% | outcome [9] | outcome [10] | outcome [12] | outcome [13] | outcome [15] | activation [19] -0.288%
active: Potency [18] 10.6 µM
-44.8%: max response [11]

CC(C)[N+](=O)[O-]
inactive: Potency [1] > 92 µM | Potency [4] | Potency [5] | Potency [6] | activation [8] -1.29% | activation [17] -6.88% | outcome [12] | outcome [13] | outcome [14] | Potency [18] | activation [19] -0.258%
7.55%: max response [11]

O=C(O)C(Br)Br
inactive: Potency [1] > 92 µM | Potency [2] > 92 µM | Potency [3] | Potency [4] | Potency [5] | Potency [6] | Potency [7] | activation [8] -1.44% | Potency [20] | outcome [14] | activation [19] -1.25% | Potency [16]
active: Potency [18] 2.98 µM

C=CC(=O)OCC(C)C
inactive: Potency [3] | Potency [4] | Potency [5] | Potency [7] | activation [17] -2.2% | outcome [9] | outcome [10] | outcome [12] | outcome [13] | Potency [20] | outcome [14] | outcome [15] | Potency [18] | activation [19] 0.0391% | Potency [16]
-6.69%: max response [11]

C=CC(=O)OCCO
-1.31%: max response [11]
inactive: Potency [2] > 92 µM | Potency [3] | Potency [4] | Potency [6] | activation [17] 19.7% | outcome [12] | outcome [14] | outcome [15] | activation [19] 0.11%
active: Potency [18] 37.6 µM

O=[N+]([O-])c1cc(Cl)c(Cl)c(Cl)c1
inactive: Potency [1] > 92 µM | Potency [2] > 92 µM | Potency [3] | Potency [5] | Potency [6] | Potency [7] | activation [8] -2.43% | outcome [10] | outcome [12] | outcome [13] | outcome [14] | outcome [15] | activation [19] -1.89% | Potency [16]
30.2%: max response [11]

CCCCC(CC)COC(=O)c1ccc(C(=O)OCC(CC)CCCC)c(C(=O)OCC(CC)CCCC)c1 (stereo not drawn)
inactive: Potency [1] > 92 µM | Potency [2] > 92 µM | Potency [5] | activation [17] -5.8% | outcome [9] | outcome [10] | outcome [13] | outcome [14] | outcome [15] | Potency [18] | activation [19] 1.1% | Potency [16]

CCCCOCC1CO1 (stereo not drawn)
inactive: Potency [2] > 92 µM | Potency [4] | Potency [6] | activation [8] -3.01% | activation [17] -2.49% | outcome [9] | outcome [10] | outcome [12] | outcome [13] | Potency [20] | Potency [18] | Potency [16]
13.9%: max response [11]

O=C(O)C(Br)CBr (stereo not drawn)
31.3%: max response [11]
active: Potency [18] 42.2 µM
inactive: Potency [1] > 92 µM | Potency [2] > 92 µM | Potency [3] | Potency [4] | Potency [6] | Potency [7] | activation [17] -2.23% | outcome [10] | outcome [12] | activation [19] 1.48% | Potency [16]

CN(C)c1ccc(N)cc1
active: activity change, negative = cytotoxicity [4] -109% | Potency [5] 50.1 µM | Potency [18] 33.5 µM
inactive: Potency [6] | Potency [7] | outcome [10] | outcome [12] | outcome [13] | Potency [20] | outcome [14] | outcome [15]
-7.4%: max response [11]

CCN(N=O)C(N)=O
-10.7%: max response [11]
inactive: Potency [1] > 92 µM | Potency [4] | Potency [5] | Potency [6] | Potency [7] | activation [8] -1.35% | activation [17] -3.98% | outcome [10] | outcome [12] | outcome [13] | Potency [20] | outcome [15] | Potency [16]

N#CCc1ccccc1
-33.3%: max response [11]
inactive: Potency [2] > 92 µM | Potency [4] | Potency [6] | Potency [7] | outcome [10] | outcome [12] | Potency [20] | outcome [14] | activation [19] 0.487% | Potency [16]
